Hit rate of the full screen: of about 69,000 compounds, about 8,600 (12%) showed an effect of 50% or more. This excerpt belongs to a sample that is enriched for strong results.
Tested on: Plasmodium berghei
Test: Screen against P. berghei liver stage (PbLuc), transformed with Luciferase, at 10uM
Format: functional, HepG2
Details: tested at 10 uM

Row | Structure (SMILES) | INHIBITION
1 | COc1c(C)cnc(CN2CCCCC2CCN2CCOCC2)c1C (centres undefined) | 56.1%
2 | Cc1cccc2nc(C(=O)N3CCC4(CCC(=O)N(C)C4)CC3)c(F)n12 | 33.4%
3 | Cn1cccc1C(=O)N1CC[C@@]2(O)CCN(S(C)(=O)=O)C[C@H]2C1 | 42.1%
4 | CCS(=O)(=O)CCCN1CCSCC1c1ccc(Cl)cc1 (centres undefined) | 56.5%
5 | CS(=O)(=O)CC(=O)NCC1OCCc2cn(CC3CC3)nc21 (centres undefined) | 54.7%
6 | Cn1ccc(C(=O)NCc2ccccc2CN2CCCC2)cc1=O | 13.6%
7 | CC(=O)N1CCOC(c2nc(N(C)C)ncc2-c2cccc(F)c2)C1 (centres undefined) | 9.93%
8 | CCNC(=O)C1(Cc2cc(-c3ccc(C)cc3)no2)CCCN(C)C1 (centres undefined) | 23%
9 | CCOCCCNC(=O)c1nc2c(s1)CCCN2c1ccc(C)nn1 | 35.8%
10 | CCC(=O)N1CCc2c(O)nc(C3CCCCN3C(=O)C3CC3)nc2C1 (centres undefined) | -7.6%
11 | O=C(CN1CCOC(c2ccc(Cl)c(Cl)c2)C1)NCc1ccco1 (centres undefined) | 21.5%
12 | NC(=O)c1cc(C2CCCN(C(=O)CCc3ccsc3)C2)n[nH]1 (centres undefined) | 56.6%
13 | CC(C)(C)c1ccn(C2(C(=O)O)CCN(c3ccnc(N)n3)CC2)n1 | 34.5%
14 | COCC(c1cccc(C(F)(F)F)c1)N(C)C(=O)c1cc(C)no1 (centres undefined) | -16.4%
15 | c1cnn(Cc2nnc3n2CCCN(CC2CCOCC2)C3)c1 | 27.9%
16 | Cc1c(C(C)NCc2cnn(C)c2)cnn1-c1ccccc1 (centres undefined) | 43%
17 | Cn1cc(CN2CCOC(c3cccc(-c4cccc(F)c4)n3)C2)cn1 (centres undefined) | 23.9%
18 | Cc1nc(N(C)C)ncc1C(=O)N[C@H]1Cc2ccccc2[C@@H]1N | 2.7%
19 | O=c1c2sccc2nc2n1CCN(Cc1ccc(F)c(F)c1)CC2 | 31.6%
20 | CCCNC(=O)c1cccc2ncccc12 | 26.7%
21 | CCn1ncc2c1C(COCC1CC1)N(C(=O)c1ccncn1)CC2 (centres undefined) | 9.34%
22 | CC(=O)N1CCC2(CC1)CCN(C(=O)c1ccc(F)c(C(F)(F)F)c1)C2 | 12.4%
23 | Cn1ccc(CN2CCC(NC(=O)C3CCCCC3)CC2)cc1=O | 5.907%
24 | CC(C)(C)OC(=O)N1CCCc2ccc(NCc3ncc[nH]3)cc21 | 51.8%
25 | CN(C)C(=O)CCCS(=O)(=O)Cc1cc(Cl)c2c(c1)OCO2 | 30.6%
26 | Cc1nn(C)c(C)c1C1CCCN1Cc1nc(C)c2ccccc2n1 (centres undefined) | 12.7%
27 | O=C(NCC1CCCO1)C1CCN(Cc2nc(C3CC3)no2)CC1 (centres undefined) | 40.2%
28 | O=C(c1ccn(-c2cccc(Cl)c2)n1)N1CCN(CCO)CC1 | -12.2%
29 | OC(CNC1CCSCC1)c1cccc(OCc2ccccc2)c1 (centres undefined) | 44.5%
